Source: PubChem BioAssay (National Center for Advancing Translational Sciences (NCATS))
Pf Dd2 growth: qHTS Primary assay for Inhibitors of Plasmodium falciparum Dd2 growth in vitro | 120,000 compounds, 4.3% hits | Potency, µM (series often up to 28.9 µM), actives largely listed as inhibitors | AID 1347417, 2020 | P. falciparum Dd2 growth, SYBR Green, 72 h; active means well fitted inhibition curve with a large enough effect; further: nearly all actives have a fitted effect of over 65% in size
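Infected erythrocytes (Dd2, 0.3% parasitemia, 2.5% hematocrit final) are added to compound in RPMI-1640/Albumax II medium, grown 72 h at 37C in low oxygen, then lysed with saponin/Triton-X containing SYBR Green and read by fluorescence.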
Each line names hits and unclear results; the compound was inactive in the other large screens. This is one part of a sample in which hits are shown more often than they occur.

CCCCN(CCCC)CCNC(=O)c1cn(CC)c2ccc(S(=O)(=O)N(C)C3CCCCC3)cc2c1=O	none
Cc1ccccc1-n1nc(C)c(CCC(=O)NC2CC2)c1Oc1ccccc1	none
Cc1cccc(S(=O)(=O)c2cn(C)c3cc(N4CCC(C)CC4)c(F)cc3c2=O)c1	none
O=C(c1cc(-c2cccc(C(F)(F)F)c2)c2nncn2n1)N1CCCC1	none
COc1ccc(/C=C/C(=O)Nc2ccc(Cl)c(Cl)c2)cc1	none
CCCc1nc(C)cc(N2CCC(NCCc3ccc(Cl)cc3)CC2)n1	Pf Dd2 growth 10µM
Cc1ccccc1C(=O)N1CC(c2nnc(-c3ccncc3)o2)C2(CCOCC2)C1 (stereo not drawn)	none
CN(C)C(=O)N1CCC2(C1)C(=O)N(CCc1ccccc1)c1ccccc12 (stereo not drawn)	none
CC1CCN(C(=O)c2ccc(CN3C(=O)NC4(CCS(=O)(=O)CC4)C3=O)cc2)CC1	none
O=C(c1ccco1)N(Cc1cccnc1)c1nc2c(F)cc(F)cc2s1	none
Cc1nc(N2CCCC2)c2c(C(=O)N3CCN(c4cc(Cl)ccc4C)CC3)c(C)oc2n1	Pf Dd2 growth 12.6µM
Cc1cccc2nc(CNC(=O)c3cc(COc4ccc(F)cc4F)on3)cn12	none
Cc1ccc(-n2c(C3CCN(C(=O)c4cc(C)cc(C)c4)CC3)n[nH]c2=O)cc1	none
NCCc1n[nH]c(=O)n1-c1ccc2c(c1)OCO2	none
O=C(C1CCCC1)N1CC2(CCCCN2CC2CC2)Cc2ccccc21 (stereo not drawn)	none
O=C(Nc1ccc(-c2nnc3n2CCCC3)cc1)Nc1ccccc1Br	none
CC(C)CNC(=O)N1CC(Oc2ccccc2-c2nc(-c3ccccc3)no2)C1	none
CCNC(=O)[C@@H]1C[C@H](NC(=O)c2ccc(OC)o2)CN1Cc1nc(C)no1	none
Cc1ccc(-n2c(C3CCN(C(=O)COc4ccc(F)cc4)CC3)n[nH]c2=O)cc1	none
N#Cc1cccc(NC(=O)N2CCC[C@@H](O)[C@H](NC(=O)c3ccc(OCc4ccc(F)cc4)cc3)C2)c1	Pf Dd2 growth 5µM
Cn1nccc1C(=O)N1CCNc2cnc(Nc3ccccc3)nc2C1	none
COc1cccc(-c2cc3c(=O)n(CCNC(=O)Cc4ccsc4)ccn3n2)c1	none
O=C(C1CCc2nnc(C3CCN([S+](=O)([O-])c4ccccc4)CC3)n21)N1CCN(c2ncccn2)CC1 (stereo not drawn)	none
CN1C(=O)C(CC(=O)NC2CCCC2)=C2CCCCC21 (stereo not drawn)	none
CCc1nc2c(c(-c3ccc(Cl)cc3)n1)CN(C(=O)Cc1cccc(Cl)c1)CC2	Pf Dd2 growth 4.5µM
Cc1ccc(CNC(=O)N2CCC(Cc3nc(-c4ccncc4)n[nH]3)CC2)cc1	none
COc1cccc(CNC[C@H]2O[C@H](Cc3cc(-c4ccccc4)on3)CC[C@@H]2O)c1	Pf Dd2 growth 2.51µM
COc1cc(-c2cc3c(nc2-c2ccccc2)nc(C(=O)NCCN(C)C)n3C)ccn1	none
CC(C)CCN(C1CCOCC1)C1CCN(C(=O)c2ccncc2)CC1	none
CC(=O)N1CCN2C(=O)N([C@@H](C)c3ccccc3)C(=O)[C@@H]2C1	none
CCS(=O)(=O)N1CCCC(c2nc(-c3ccccc3)no2)CCNC(=O)CC1 (stereo not drawn)	none
Cc1nc(CC2CCN(C(=O)c3ccccc3)CC2)n[nH]1	none
Cc1nn2c(c1-c1ccnn1C(C)C)N(C(=O)Cc1ccc(O)cc1)CCC2	none
O=C1CCN(S(=O)(=O)c2ccccc2)CCCN(C2CCCCCC2)CCN1	Pf Dd2 growth 10µM
CNC(=O)CCC[C@H]1NC[C@@H]2CC1CN(Cc1ccccc1)C2	none
COC(=O)[C@@H]1Cc2c([nH]c3ccccc23)[C@H]2C[C@@H](NC3CC3)C[C@@H](c3ccc(F)cc3)N21	Pf Dd2 growth 4.5µM
C=CCNC(=O)[C@@H]1Cc2cn(CC=C)c3cccc(c23)[C@H](CC(C)C)N1	Pf Dd2 growth 14µM
CCc1nc(-c2c3n(c(=O)n(CC(=O)Nc4cc(C)ccc4C)c2=O)CCCCC3)no1	none
CCOC(=O)C1=CN(CC(=O)Nc2cc(C)ccc2C)S(=O)(=O)N=C1C	none
COCCN1C(=O)CS(=O)(=O)C12CCN(C(=O)c1ccccc1F)CC2	none
COc1cc(OC)c(NC(=O)Cn2nc3n(c2=O)CCCC3)cc1Cl	none
Cc1cccc(C(=O)N2C(C(=O)NCC(C)C)COC23CCN(C(=O)c2ccc(F)cc2)CC3)c1 (stereo not drawn)	none
O=C(Cn1cc(SCc2ccccc2F)c2ccccc21)N1CCCC1	none
Cc1cc2nc3n(c(=O)c2n1CC(=O)Nc1ccc(Cl)cc1)CCCCC3	none
COc1ccc(C(=O)N2CCC(c3n[nH]c(=O)n3-c3ccccc3)CC2)c(OC)n1	none
COC(=O)[C@@H]1Cc2c([nH]c3ccccc23)[C@H]2C[C@@H](NCCc3cnc[nH]3)C[C@@H](c3cccc(Cl)c3)N21	none
N#Cc1ccc(C(=O)Nc2ccc3ncnc(N4CCCCC4)c3c2)cc1	none
COc1cccc(-c2cc(C3CCN(C(=O)Nc4cccc(Cl)c4C)CC3)[nH]n2)c1	none
Cc1c(CCNC(=O)Cc2ccccc2)sc2nc(-c3ccc(F)cc3)nn12	none
Cc1ccc(CSc2nc(N)cc(N3CCN(CCCO)CC3)n2)cc1	none
CCn1c(CN2CCN(CC(=O)N3CCCC3)CC2)nnc1C1CC(N)C1 (stereo not drawn)	none
COc1ccc(-n2nc(C)c([C@@H]3C=C[C@@H](NC(=O)NC4CCCCC4)C3)c2C)cc1	Pf Dd2 growth 16µM
OCCc1cc(CC2(NC3CCOCC3)COC2)no1	none
CCCC(=O)N1CCC(N2C[C@H](O)C[C@H]2C(=O)NCc2cccc(OC)c2)CC1	none
CC(=O)NCCC(=O)N1Cc2ccccc2CC2(CCCN2CC2CCCCC2)C1 (stereo not drawn)	Pf Dd2 growth 8.91µM
O=C(c1ccc(Cl)cc1)N1CCC(n2cc(-c3nc(-c4ccccc4)no3)nn2)C1 (stereo not drawn)	none
CN(Cc1ccc(-c2ccccc2)cc1)CC1CC1	none
CC(C)c1nc2c(c(-c3ccc(O)cc3)n1)CCN(CC1CCCCC1)CC2	Pf Dd2 growth 1.1µM
COCc1cn(C[C@H]2C[C@@H](NC(=O)Cc3cccc(OC)c3)[C@H](O)[C@@H]2O)nn1	none
O=C(NC1CCc2n[nH]c(=O)n2CC1)c1ccc2nc[nH]c2c1 (stereo not drawn)	none
C#CCN(C)C(=O)C[C@@H]1CCNC[C@@H]1Cc1cc(COc2ccccc2)on1	Pf Dd2 growth 10µM
CN(C)c1ccc(CN2CC[C@H](c3nc4ccc(C(F)(F)F)cc4[nH]3)C2)cc1	Pf Dd2 growth 5.62µM
COc1ccc(CCN2C(=O)N(c3ccc(F)cc3)C(=O)C2CC(=O)Nc2ccccc2)cc1OC (stereo not drawn)	none
O=c1c2c(n(Cc3ccccc3)n1-c1ccccc1)CN(Cc1ccc3[nH]ccc3c1)CC2	Pf Dd2 growth 3.16µM
O=C1NCCCCCCN(C(=O)c2cnccn2)[C@H]2CCC[C@@H]12	none
CCCN1CCCC12Cc1ccccc1CN(C(=O)CNC(C)=O)C2 (stereo not drawn)	none
O=C(NCc1cccnc1)c1nc(-c2ccc(F)cc2)c2cnccn12	none
COC(=O)c1ccc2nc(CO[C@H]3CN(C(C)=O)C[C@H]3F)[nH]c2c1	none
COc1ccc(-c2c(C)c3cc(OC(=O)N4CCOCC4)ccc3oc2=O)cc1OC	none
CN(C)c1ccc(NC(=O)Cn2cc(S(=O)(=O)Cc3cccc(Cl)c3)c3ccccc32)cc1	none
CN1C(=O)[C@@H]2C[C@@H](O)CN2C2(CN(CC3CCCCC3)C2)C1=O	none
CC(=O)c1ccc(N2CCN(c3ncnc4c3cnn4-c3cc(Cl)ccc3C)CC2)cc1	Pf Dd2 growth 11.2µM
COc1ccc(CN2C(=O)O[C@@H]3CN(S(=O)(=O)N(C)C)C[C@@H]32)cc1OC	none
